Measurements: PubChem BioAssay (NCATS)
Results filed as inconclusive are left out. Values without a mark were called inactive. Activity calls are given as the source filed them. The call rests on the fitted dose curve; in most records, active means well fitted inhibition curve with a large enough effect; inconclusive means small, poorly fitted or top-dose-only effect; inactive means flat fitted curve, though single readings scatter.

What was measured:
CRL-7250 = normal cell line; assay: Cytotoxic Profiling of Annotated Libraries Using Quantitative High-Throughput Screening (AID 1296008); conditions: Five cell lines viability, CellTiter-Glo ATP luminescence, 48-72 h; max response: hits give low values; further: nearly all actives have a fitted effect of over 60% in size
How it was run: (§1)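 Cytotoxicity was measured as CellTiter-Glo ATP luminescence, read after 10 min at room temperature. Compound treatment of the cells lasted 48 or 72 hr at 37 degrees Celsius in a qHTS format.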

HEK293 = assay: as above; conditions: Five cell lines viability, CellTiter-Glo ATP luminescence, 48-72 h; max response: hits give low values
How it was run: as §1
On the % scale 0 is the no-effect control and ±100 the full control effect; potency means the concentration at half of the fitted maximal effect.

## COC(C(=O)N1Cc2[nH]nc(NC(=O)c3ccc(N4CCN(C)CC4)cc3)c2C1)c1ccccc1 (stereo not drawn)
CRL-7250
  Potency: 1840 nM (active)
HEK293
  Potency: 1640 nM (active)

## N#Cc1cnc2cnc(NCc3cccnc3)cc2c1Nc1ccc(F)c(Cl)c1
CRL-7250
  Potency: 5170 nM (active)
HEK293
  Potency: 3660 nM (active)

## C/C=C1\[C@H](O[C@@H]2O[C@H](CO)[C@@H](O)[C@H](O)[C@H]2O)OC=C(C(=O)OC)[C@H]1CC(=O)O
CRL-7250
  max response: -9.39%
HEK293
  max response: 3.99%

## OCc1ccc(O[C@@H]2O[C@H](CO)[C@@H](O)[C@H](O)[C@H]2O)cc1
HEK293
  max response: -0.162%

## CC(=O)c1cc(C(=O)N[C@@H](C)Cn2ccc(-c3ccc(C#N)c(Cl)c3)n2)[nH]n1
HEK293
  Potency: 23100 nM (active)

## NC(=O)c1cccc2cn(-c3ccc(C4CCCNC4)cc3)nc12 (stereo not drawn)
HEK293
  Potency: 7310 nM (active)

## CN(C)c1ccc2c(c1)OC(N)=C(C#N)C2c1cccc(C(F)(F)F)c1 (stereo not drawn)
CRL-7250
  Potency: 1640 nM (active)
HEK293
  Potency: 184 nM (active)

## CCCCCCOc1cc2c(cc1N(C)c1ncc(C(=O)O)cn1)C(C)(C)CCC2(C)C
CRL-7250
  max response: 4.99%
HEK293
  max response: 3.1%

## N#Cc1c(Oc2ccc(F)c(NC(=O)Cc3cccc(C(F)(F)F)c3)c2)ccc2nc(NC(=O)C3CC3)sc12
HEK293
  Potency: 1300 nM (active)

## C=C1C(=O)O[C@H]2[C@H]1CC/C(C)=C/CC[C@@]1(C)O[C@@H]21
CRL-7250
  max response: -15.8%
HEK293
  max response: -18.1%

## CC(C)(C)C(=O)CN1C(=O)[C@H](NC(=O)Nc2cccc(C(=O)O)c2)CN(C2CCCCC2)c2ccccc21
CRL-7250
  max response: 1.1%
HEK293
  max response: 1.37%
